Laboratory results: PubChem BioAssay (EPA / NIEHS)
Records with an inconclusive call do not appear. The source made the active and inactive calls. The calls were made as follows: active = hit-call score of the fitted dose curve at least 0.9, where 1 is the maximum; inconclusive = response in the unintended direction; inactive = score below 0.9.

experiment: ACEA_ER_AUC_viability: ACEA Biosciences xCELLigence Real-Time Cell Analysis on Estrogen Receptor Agonism for Viability (AID 2283782);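 also: hit means loss of impedance signal meaning reduced cell growth or viability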
Summary of the method: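 Read-out: real-time electrical impedance (RT-CES) area under curve, loss of signal taken as reduced viability, normalized to DMSO baseline. T-47D cells, charcoal-stripped serum medium, compounds up to 100 uM final, continuous exposure, 80 h.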

Row | Structure (SMILES) | outcome | AC50
1 | CCOP(=S)(OCC)OP(=S)(OCC)OCC | inactive | –
2 | O=C(O)COc1ccc(Cl)cc1 | inactive | –
3 | O=NN1CCCCCCC1 | inactive | –
4 | CCCCS(=O)(=O)Cl | – | 53.1 µM (active)
5 | CCOP(=O)(OCC)OC(=CCl)c1ccc(Cl)cc1Cl | – | 77.8 µM (active)
6 | CCCCOC(=O)COC(=O)c1ccccc1C(=O)OCCCC | inactive | –
7 | COCC(=O)N(c1c(C)cccc1C)[C@H](C)C(=O)OC | – | 50 µM (active)
8 | CCC[CH2][Sn]([CH2]CCC)([CH2]CCC)[CH2]CCC | – | 22 µM (active)
9 | Cc1cc(Cl)ccc1O | inactive | –
10 | Oc1c(Br)cc(Br)cc1Br | inactive | –
11 | Nc1nc(N)nc(Cl)n1 | inactive | –
12 | Cc1cc(Cl)ccc1OC(C)C(=O)O (centres undefined) | inactive | –
13 | CCOC(=O)Cc1ccccc1 | – | 50 µM (active)
14 | CCCCCCCCCCBr | inactive | –
15 | O=[N+]([O-])c1ccc(Nc2ccccc2)cc1 | inactive | –
16 | Brc1ccc(Br)cc1 | inactive | –
17 | c1cc[c]([Sb]([c]2ccccc2)[c]2ccccc2)cc1 | – | 50 µM (active)
18 | C=C(C)C(=O)OCCCCOC(=O)C(=C)C | – | 30.7 µM (active)
19 | CC(C)=CC1C(C(=O)OCc2cccc(Oc3ccccc3)c2)C1(C)C (centres undefined) | inactive | –
20 | CCOc1cc(C=O)ccc1O | inactive | –
21 | Cc1ccccc1OP(=O)(Oc1ccccc1)Oc1ccccc1 | – | 62.9 µM (active)
22 | CC(C)(C#N)N=NC(C)(C)C#N | inactive | –
23 | CC(C)[C@H](C(=O)OC(C#N)c1cccc(Oc2ccccc2)c1)c1ccc(OC(F)F)cc1 (some centres undefined) | – | 38 µM (active)
24 | CC(C)(C)c1cc([N+](=O)[O-])cc(C(C)(C)C)c1O | – | 24.3 µM (active)
